The values below come from PubChem BioAssay AID651705 (Broad Institute, 2012).

The whole screen tested about 1,200 compounds, of which about 620 (52%) were called active.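 How the source made its calls: active means every separate test run was called active for a drop in luminescence, with AC50 within twice the top valid dose (actives reach about 71 µM in these data); inconclusive means the separate test runs disagree in their calls; inactive means all runs inactive, including signal change in the wrong direction.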 The set was probably picked from earlier hits. A selection follows.

The nature of this assay: bead-based luminescence quenchers, dual-tagged ARNT – biochemical, AlphaScreen, cherry-pick, artefact control for ARNT-TACC3 interaction inhibitor project, dose response (AID 651705). To be noted: His-ARNT PASB-GST AlphaScreen artifact counter-screen; series mostly up to 68 µM.
Turning to `O=S(=O)(N[C@@H]1CC[C@@H](CCn2cc(-c3ccccn3)nn2)O[C@@H]1CO)c1cccc(Cl)c1`, the AC50 was 41.9 µM (active).
With `CN(c1ccc(C(=O)N2CCc3ccccc3C2)cc1)S(C)(=O)=O`, the AC50 result was “inactive”.
To `C[C@@H]1CN([C@H](C)CO)C(=O)Cc2cc(NC(=O)Nc3cccc4ccccc34)ccc2O[C@@H]1CN(C)Cc1ccc(C(=O)O)cc1` belongs “inactive”; to `CC(C(=O)Nc1ccc(O)c(C(=O)O)c1)N1C(=O)/C(=C/c2cccs2)SC1=S` (stereo unspecified), “inactive”; to `CCN(CC)c1ccc(/C=N/NC(=O)c2cnccn2)c(O)c1`, “inactive”.
With `CC(NC(=O)c1ccco1)C(=O)Nc1nc(-c2ccccn2)cs1` (stereo unspecified) the figure was 31.7 µM (active).
With `Oc1cccc(/C=N/Nc2ccc(Cl)nn2)c1O` the figure was 10.2 µM (active).
With `Cn1c(-c2ccccc2)cnc1NC(=O)c1cc(-c2ccccc2)on1`, the AC50 is 40.5 µM (active).
`COc1ccccc1Nc1nc(N)nc(CN(C)C2CCCCC2)n1`: the AC50 entry was “inactive”.
With `CC[C@]1(O)CC2CN(CCc3c([nH]c4ccccc34)[C@@](C(=O)OC)(c3cc4c(cc3OC)N(C=O)[C@H]3[C@@](O)(C(=O)OC)[C@H](OC(C)=O)[C@]5(CC)C=CCN6CC[C@]43[C@@H]65)C2)C1` (stereo partly specified) the entry was “inactive”; with `CCOC(=O)N1CCN(C(c2cccnc2)c2ccc3cccnc3c2O)CC1` (stereo unspecified), 18 µM (active); with `CCOC(=O)c1ccc(Nc2cc3ccccc3c(=O)[nH]2)cc1`, “inactive”.
As to `CCn1cc(/C=C2/SC(=S)NC2=O)c(C)n1`, the AC50 entry was “inactive”.
With `Cc1c(NC(=O)CSc2cccc3cccnc23)c(=O)n(-c2ccccc2)n1C` the figure was 32.1 µM (active).
To `CCOc1cc(N2CCOCC2)c(OCC)cc1NC(=O)COc1cccc2cccnc12` belongs 36.5 µM (active).
To `C[C@@H]1CN([C@@H](C)CO)C(=O)c2cc(NS(=O)(=O)c3cccs3)ccc2O[C@H]1CN(C)CC1CCCCC1` belongs “inactive”; to `c1ccc(-c2cn3c(n2)CCc2ccc4cccnc4c2-3)cc1`, “inactive”.
Regarding `O=C(COc1ccccc1F)Nc1nc(-c2ccccn2)cs1`, the AC50 is 54.1 µM (active).
Regarding `COc1cc(C2C(C#N)=C(N)Oc3n[nH]c(-c4ccccn4)c32)cc(OC)c1OC` (stereo unspecified), the AC50 result is “inactive”.
For `Cc1c(CC(=O)NCCCCCC(=O)O)c(=O)oc2cc3occ(-c4ccccc4)c3cc12`, the AC50 result is “inactive”.
On to `Cc1ccc(NC(=O)c2cc(-c3ccccc3)on2)cn1`, for which the AC50 entry was “inactive”.
With `Oc1ccc(Br)cc1/C=N/Nc1ccccn1` the figure was 56.5 µM (active).
To `CCN(CC)CCOc1ccc2c(c1)C(=NNC(=O)c1ccccn1)c1cc(OCCN(CC)CC)ccc1-2` belongs 69.6 µM (active); to `COc1ccc(Cc2nnc(N/N=C/c3ccccc3O)[nH]c2=O)cc1OC`, 6.44 µM (active).
With `COCCNC(=O)Cn1cc(C(=O)c2cccs2)c2ccccc21` the entry was “inactive”; with `Cn1c(=NC(=O)c2cnccn2)sc2ccccc21`, “inactive”.
With `Cc1c(CC(=O)NCC(=O)NCC(=O)O)c(=O)oc2cc3oc4c(c3cc12)CCCC4`, the AC50 result was “inactive”.
With `COc1ccc2ccccc2c1CNCc1ccccn1`, the AC50 entry is “inactive”.
For `CCN(C(=O)Cc1nc(N)n[nH]1)C1(C(=O)Nc2ccccc2)CCCCC1`, the AC50 entry is “inactive”.
Consider `CCN1CCN(C(c2cccnc2)c2cc(Cl)c3cccnc3c2O)CC1` (stereo unspecified), for which the AC50 was 23.8 µM (active).
Regarding `O=C(Nc1cnc2ccccc2c1)c1cc(-c2ccccc2)on1`, the AC50 entry is “inactive”.
With `O=C(CN1C(=O)COc2ccccc21)Nc1ccc(F)cc1` the figure was 13.5 µM (active).
As to `C/C(=N\NC(=O)Cc1ccc(Cl)cc1)c1ccccn1`, the AC50 was 59.3 µM (active).
With `CC(=O)/C(=N\Nc1ccc(Cl)cc1Cl)Sc1cccc2cccnc12` the figure was 7.85 µM (active); with `CCN(/N=C/c1ccccc1)c1cc(=O)n(C)c(=O)[nH]1`, “inactive”.
As to `O=C(CSc1ccc(-c2ccccn2)nn1)Nc1ccccc1`, the AC50 was 10.4 µM (active).
As for `Cc1ccc(S(=O)(=O)n2oc(=O)c(C3CCCCC3)c2N)cc1`, the AC50 is 42.3 µM (active).
To `Oc1c(CN2CCN(c3ccc(F)cc3)CC2)cc(Cl)c2cccnc12` belongs 10.2 µM (active).
As for `O=C(NCCCn1ccnc1)c1cc(-c2ccccc2)on1`, the AC50 result was “inactive”.
With `O=C(CN1C(=O)C2C3C=CC(C3)C2C1=O)Nc1nc(-c2ccccn2)cs1` (stereo unspecified) the figure was 47.6 µM (active).
With `c1ccc(-c2nnc(-c3ccccn3)nc2Nc2nc3ccccc3s2)cc1` the figure was 1.9 µM (active); with `Cc1ccccc1CSc1nnc(-c2ccccn2)n1N`, “inactive”.
To `O=S(=O)(c1ccccc1)N1C[C@@H]2[C@H](c3ccccc31)[C@H](CO)N2Cc1ccccn1` belongs 65.5 µM (active); to `O=C1c2cccc3cccc(c23)C(=O)N1CCCCCc1n[nH]c(=S)o1`, “inactive”.
`O=C(N[C@@H]1CC[C@H](CCn2cc(-c3ccccn3)nn2)O[C@@H]1CO)c1ccccc1`: the AC50 is 37.6 µM (active).
As for `COC(=O)CC1=NN(c2nc(C)cc(C)n2)C(=O)C1`, the AC50 result was “inactive”.
